Laboratory results as given in PubChem BioAssay (Tox21).
Results filed as inconclusive are left out. Where a call stands in place of a potency, no number is given. Activity calls are given as the source filed them. Unless noted, calls follow the shape of the dose curve; as a rule, active = well fitted curve in the direction sought with a large enough effect in the repeat runs; inconclusive = weak or mixed curves; inactive = no such curve, though single readings can be large; an effect the other way counts as inactive or inconclusive.

Tests used:
[1] = qHTS assay to identify small molecule agonists of the androgen receptor (AR) signaling pathway in the presence of an antagonist - cell viability counter screen (AID 1259379);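 also: MDA-kb2 human breast cancer cells carrying an MMTV luciferase reporter; series mostly up to about 92 µM; nearly all actives have a fitted effect of over 25% in size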
Procedure, shortened: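 In MDA-kb2 cells (human breast carcinoma, MMTV-luciferase), compounds at 15 concentrations plus 3.0uM nilutamide; 16 hr, 37C, 0% CO2; CellTiter-Fluor fluorescence read for viability.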

[2] = qHTS assay to identify small molecule agonists of the estrogen receptor beta (ER-beta) signaling pathway - cell viability counter screen (AID 1259380); also: nearly all actives have a fitted effect of over 30% in size; also: potency is read from the fitted curve at half-maximal effect
Procedure, shortened: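 Viability of ER-beta-UAS-bla HEK293T cells was determined by CellTiter-Glo luminescence following 16 hr treatment with test compounds at 37C.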

[3] = qHTS assay to identify small molecule agonists of the estrogen receptor alpha (ER-alpha) signaling pathway in the presence of an antagonist - cell viability counter screen (AID 1259386);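 also: cells exposed to compounds for 22 h at 37 °C before the viability read; nearly all actives have a fitted effect of over 30% in size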; also: potency is read from the fitted curve at half-maximal effect
Procedure, shortened: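 Fluorescent CellTiter-Fluor viability signal from VM7Luc4E2 cells, with the reagent added during the final hour of a 22hr compound exposure at 37C in the presence of 10.0nM ICI-182,780.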

[4] = target: Progesterone receptor (Homo sapiens) (UniProt P06401); assay: qHTS assay to identify small molecule agonists of the progesterone receptor (PR) signaling pathway (AID 1346784; calls by dose curve; also: nearly all actives have a fitted effect of over 30% in size)
Procedure, shortened: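 Agonist qHTS: compounds pinned onto 3,000 PR-UAS-bla HEK 293T cells per well in charcoal-stripped serum medium, 16hr at 37C, then beta-lactamase activity measured by LiveBLAzer FRET fluorescence after 2 hours at room temperature.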

[5] = target: Progesterone receptor (Homo sapiens) (UniProt P06401); assay: qHTS assay to identify small molecule antagonists of the progesterone receptor (PR) signaling pathway (AID 1346795; active = well fitted inhibition curve with a large enough effect in the signal ratio in the repeat runs, not every such curve was filed as active; the % refers to the signal ratio)
Procedure, shortened: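 Antagonist mode with agonist R5020 at 1 nM final and 16 hr incubation at 37C. Reporter was beta-lactamase driven by UAS in HEK293T (PR-UAS-bla), 2% charcoal-stripped serum; signal from LiveBLAzer FRET substrate, 2 hr at room temperature.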

[6] = qHTS assay to identify small molecule antagonists of the progesterone receptor (PR) signaling pathway - cell viability counter screen (AID 1346798); also: series mostly up to about 92 µM; nearly all actives have a fitted effect of over 50% in size
Procedure, shortened: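 Cytotoxicity read as CellTiter-Glo luminescence (30 min, room temperature) in the same wells as the beta-lactamase readout. HEK293T PR-UAS-bla cells in charcoal-stripped 2% FBS received compound and R5020, then 16 h at 37C, 5% CO2.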

[7] = qHTS assay to identify small molecule agonists of the progesterone receptor (PR) signaling pathway - cell viability counter screen (AID 1346799; calls by dose curve; also: nearly all actives have a fitted effect of over 45% in size)
Procedure, shortened: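 Cytotoxicity measured by CellTiter-Glo luminescence (30 min, RT) in the same wells as the PR beta-lactamase agonist read. Those HEK293T cells had 16 h compound treatment at 37 C in 2% charcoal-stripped FBS medium.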

[8] = qHTS assay to identify small molecule agonists of the TGF-beta/Smad signaling pathway - cell viability counter screen (AID 1346829); also: top concentration of the series differs between compounds; nearly all actives have a fitted effect of over 45% in size
Procedure, shortened: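 CellTiter-Glo luminescence readout; SBE-bla HEK 293T cells, overnight plating, compound 5 hr at 37 C/5% CO2, then bla substrate 2 hr RT, then CellTiter-Glo 30 min RT.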

[9] = qHTS assay to identify small molecule agonists of the TGF-beta/Smad signaling pathway (AID 1346859; active = well fitted activation curve with a large enough effect in the signal ratio in the repeat runs, not every such curve was filed as active; the % refers to the signal ratio; also: series mostly up to about 77 µM)
Procedure, shortened: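 Fluorescence (ex 405 nm; em 460 and 530 nm) was read 2 h after LiveBLAzer FRET substrate at RT. The preceding compound treatment of overnight-plated SBE-bla HEK293T cells lasted 5 h at 37 C.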

[10] = target: Thyrotropin-releasing hormone receptor (Homo sapiens) (UniProt P34981); assay: qHTS assay to identify small molecule antagonists of the thyrotropin-releasing hormone receptor (TRHR) signaling pathway (AID 1346877; active = well fitted inhibition curve with a large enough effect in the repeat runs, not every such curve was filed as active; also: series mostly up to about 51 µM)
Procedure, shortened: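 In this cell-based calcium flux format, HEK293 cells expressing TRHR received test compound for 5 min before the agonist TRH (1 nM final). Dye loading lasted 2 h at 37 °C.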

[11] = target: Thyrotropin-releasing hormone receptor (Homo sapiens) (UniProt P34981); assay: qHTS assay to identify small molecule agonists of the thyrotropin-releasing hormone receptor (TRHR) signaling pathway (AID 1346891; calls by dose curve; also: potency is read from the fitted curve at half-maximal effect; as to activation: series mostly up to about 58 µM)
Procedure, shortened: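 Agonist-mode intracellular calcium readout: kinetic fluorescence over 3 min at 1 s intervals after compound addition to TRHR-HEK293 cells (18 h seeded, 2 h dye-loaded at 37 C). Fifteen concentrations, triplicates.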

[12] = Human pregnane X receptor (PXR) small molecule agonists, qHTS cell viability counter screen (AID 1346977); also: nearly all actives have a fitted effect of over 50% in size; also: potency is read from the fitted curve at half-maximal effect
Procedure, shortened: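 Same-well viability read: CellTiter-Fluor added after 23 hr compound exposure, fluorescence measured 1 hr later. Cells were PXR-Luc HepG2 seeded at 2,000/well in 5% charcoal-stripped FBS medium, rested 5 hr before dosing at 37 C.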

[13] = qHTS assay to identify small molecule antagonists of the estrogen receptor beta (ER-beta) signaling pathway - cell viability counter screen (AID 1259382);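 also: HEK293T cells carrying ER-beta-UAS-bla reporter stimulated with estradiol; series mostly up to about 92 µM; nearly all actives have a fitted effect of over 55% in size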
Procedure, shortened: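 Tox21 10K library tested in qHTS format on ER-beta-bla HEK293T cells stimulated with 1nM E2; 16 hr treatment at 37C. Same-well CellTiter-Glo luminescence served as the cell viability measure.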

[14] = target: Estrogen receptor (Homo sapiens) (UniProt P03372); assay: qHTS assay to identify small molecule agonists of the estrogen receptor alpha (ER-alpha) signaling pathway in the presence of an antagonist (AID 1259383; calls by dose curve; also: top concentration of the series differs between compounds; nearly all actives have a fitted effect of over 15% in size)
Procedure, shortened: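 In VM7Luc4E2 cells, 4,000 per well, compounds at 15 concentrations were co-incubated 22hr at 37C with 10.0nM final ICI-182,780. Luminescence from the stably transfected 4×ERE-luciferase reporter was recorded 30min after ONE-Glo addition.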

[15] = qHTS assay to identify small molecule agonists or antagonists of the thyroid stimulating hormone receptor (TSHR) signaling pathway - wild type cell line counter screen (AID 1259384; calls by dose curve)
Procedure, shortened: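 Wild-type Hek293 cells, 800/well, 18 h at 37C, then compound with Ro20-1724 for 30 min RT. cAMP by HTRF (cAMP-d2/anti-cAMP cryptate), 1 h RT, fluorescence read. 15 concentrations, triplicates.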

[16] = target: Thyrotropin receptor (Homo sapiens) (UniProt P16473); assay: qHTS assay to identify small molecule antagonists of the thyroid stimulating hormone receptor (TSHR) signaling pathway (AID 1259385; calls by dose curve; also: nearly all actives have a fitted effect of over 20% in size)
Procedure, shortened: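 TSHR-HEK293 cells (800/well) plated 18 h, then compounds with Ro20-1724 and TSH at 1.5 ng/mL final, 30 min at room temperature. cAMP quantified by HTRF (cAMP-d2/anti-cAMP-cryptate, 1 h); 15 concentrations in triplicate.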

[17] = qHTS assay to identify small molecule antagonists of the TGF-beta/Smad signaling pathway - cell viability counter screen (AID 1346824); also: nearly all actives have a fitted effect of over 50% in size
Procedure, shortened: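 SBE-bla HEK 293T cells, incubated overnight, then compound plus 0.25 ng/mL TGF-beta1 (stock added) for 5 hr at 37 C. Viability was read in the same wells by CellTiter-Glo luminescence after 30 min at room temperature.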

Thyrotropin receptor (Homo sapiens), sequence (P16473 whole entry, looked up): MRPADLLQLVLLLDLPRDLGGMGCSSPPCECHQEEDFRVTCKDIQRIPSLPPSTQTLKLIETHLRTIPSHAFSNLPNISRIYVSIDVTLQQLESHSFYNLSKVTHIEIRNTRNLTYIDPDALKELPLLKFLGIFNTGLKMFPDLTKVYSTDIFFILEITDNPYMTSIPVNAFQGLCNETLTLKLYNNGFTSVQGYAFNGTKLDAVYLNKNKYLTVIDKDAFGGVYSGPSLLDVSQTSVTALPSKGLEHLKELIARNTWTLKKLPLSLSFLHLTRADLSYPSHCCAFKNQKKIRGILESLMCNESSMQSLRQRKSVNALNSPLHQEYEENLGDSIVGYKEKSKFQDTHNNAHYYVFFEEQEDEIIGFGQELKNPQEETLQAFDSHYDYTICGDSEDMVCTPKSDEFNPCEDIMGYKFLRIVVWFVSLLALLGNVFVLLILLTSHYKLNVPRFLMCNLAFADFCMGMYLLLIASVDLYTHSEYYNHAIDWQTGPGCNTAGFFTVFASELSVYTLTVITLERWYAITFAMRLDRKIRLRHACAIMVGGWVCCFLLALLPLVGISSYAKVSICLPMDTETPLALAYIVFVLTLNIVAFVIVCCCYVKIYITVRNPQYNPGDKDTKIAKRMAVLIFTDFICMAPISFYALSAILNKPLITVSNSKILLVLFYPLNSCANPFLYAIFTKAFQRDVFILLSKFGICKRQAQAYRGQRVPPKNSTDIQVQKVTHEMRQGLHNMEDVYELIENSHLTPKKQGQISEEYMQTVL
Thyrotropin-releasing hormone receptor (Homo sapiens), sequence (P34981 whole entry, looked up): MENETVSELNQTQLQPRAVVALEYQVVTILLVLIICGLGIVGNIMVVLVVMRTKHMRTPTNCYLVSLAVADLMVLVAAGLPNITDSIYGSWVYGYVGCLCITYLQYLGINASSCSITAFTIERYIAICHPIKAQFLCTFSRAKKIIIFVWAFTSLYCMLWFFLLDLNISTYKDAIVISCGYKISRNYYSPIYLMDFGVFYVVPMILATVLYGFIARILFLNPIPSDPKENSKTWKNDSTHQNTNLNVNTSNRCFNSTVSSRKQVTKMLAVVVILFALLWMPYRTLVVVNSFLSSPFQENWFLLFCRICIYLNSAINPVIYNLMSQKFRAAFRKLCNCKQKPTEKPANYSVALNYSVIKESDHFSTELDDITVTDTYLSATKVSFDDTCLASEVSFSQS
Estrogen receptor (Homo sapiens), sequence (P03372 whole entry, looked up): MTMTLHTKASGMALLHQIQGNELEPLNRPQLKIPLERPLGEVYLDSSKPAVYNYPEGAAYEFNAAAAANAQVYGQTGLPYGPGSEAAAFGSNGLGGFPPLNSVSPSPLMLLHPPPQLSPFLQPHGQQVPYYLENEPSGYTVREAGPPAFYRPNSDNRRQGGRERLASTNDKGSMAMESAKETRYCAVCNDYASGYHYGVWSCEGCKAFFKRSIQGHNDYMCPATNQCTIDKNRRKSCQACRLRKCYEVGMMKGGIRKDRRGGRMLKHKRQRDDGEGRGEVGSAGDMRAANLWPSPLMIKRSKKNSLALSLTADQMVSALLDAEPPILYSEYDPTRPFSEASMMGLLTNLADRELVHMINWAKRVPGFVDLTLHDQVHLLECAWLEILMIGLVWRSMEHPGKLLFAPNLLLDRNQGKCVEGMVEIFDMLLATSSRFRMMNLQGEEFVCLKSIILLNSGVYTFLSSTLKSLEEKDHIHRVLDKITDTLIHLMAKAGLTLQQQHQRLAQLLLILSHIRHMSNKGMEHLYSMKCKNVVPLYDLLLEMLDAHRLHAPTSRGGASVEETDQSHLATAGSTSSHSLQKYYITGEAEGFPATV
Progesterone receptor (Homo sapiens), sequence (P06401 whole entry, looked up): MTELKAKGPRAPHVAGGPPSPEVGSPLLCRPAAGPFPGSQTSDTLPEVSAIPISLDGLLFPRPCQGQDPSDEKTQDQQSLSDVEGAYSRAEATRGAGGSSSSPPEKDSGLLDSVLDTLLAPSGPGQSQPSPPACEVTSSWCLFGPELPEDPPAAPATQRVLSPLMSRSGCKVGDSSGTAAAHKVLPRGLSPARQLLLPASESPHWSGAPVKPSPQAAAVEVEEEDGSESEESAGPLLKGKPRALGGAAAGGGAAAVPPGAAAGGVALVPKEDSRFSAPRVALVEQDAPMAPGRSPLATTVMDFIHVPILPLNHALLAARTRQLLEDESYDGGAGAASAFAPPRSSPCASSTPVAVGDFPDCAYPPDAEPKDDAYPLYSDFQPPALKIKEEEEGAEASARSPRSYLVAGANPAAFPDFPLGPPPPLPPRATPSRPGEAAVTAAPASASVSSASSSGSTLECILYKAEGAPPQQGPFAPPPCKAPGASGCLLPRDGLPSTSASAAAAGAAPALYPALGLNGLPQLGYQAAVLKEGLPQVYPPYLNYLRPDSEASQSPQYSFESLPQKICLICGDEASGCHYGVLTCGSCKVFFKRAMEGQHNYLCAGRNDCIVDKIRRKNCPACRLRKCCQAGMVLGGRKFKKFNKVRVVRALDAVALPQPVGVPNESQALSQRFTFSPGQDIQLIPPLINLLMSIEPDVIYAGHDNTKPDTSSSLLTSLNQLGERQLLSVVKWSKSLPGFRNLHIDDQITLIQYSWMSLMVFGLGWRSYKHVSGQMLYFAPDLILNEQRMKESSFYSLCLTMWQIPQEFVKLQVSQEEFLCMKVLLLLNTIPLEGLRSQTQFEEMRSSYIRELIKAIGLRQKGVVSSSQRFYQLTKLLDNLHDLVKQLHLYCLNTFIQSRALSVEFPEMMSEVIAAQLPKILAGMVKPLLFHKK

| SMILES | Potency [1] | Potency [2] | Potency [3] | Potency [4] | Potency [5] | Potency [6] | Potency [7] | Potency [8] | outcome [9] | Potency [10] | Potency [11] | Potency [12] | Potency [13] | Potency [14] | Potency [15] | Potency [16] | Potency [17] |
| --- | --- | --- | --- | --- | --- | --- | --- | --- | --- | --- | --- | --- | --- | --- | --- | --- | --- |
| C=C[C@H]1CN2CC[C@H]1C[C@@H]2[C@@H](O)c1ccnc2ccc(OC)cc12 | inactive | inactive | inactive | inactive | inactive | inactive | inactive | inactive | inactive | inactive | inactive | inactive |  |  |  |  |  |
| CCCCCC=O |  | inactive | inactive | inactive | inactive |  | inactive | inactive | inactive | inactive | inactive | inactive | inactive | inactive | inactive | inactive | inactive |
| COCCOCCOCCO |  | inactive | inactive | inactive |  | inactive | inactive | inactive | inactive | inactive | inactive | inactive | inactive |  | inactive | inactive |  |
| Cc1ccc(C)c(O)c1 | inactive | inactive | inactive | inactive | inactive | inactive |  | inactive | inactive | inactive | inactive | inactive |  |  | inactive | inactive | inactive |
| CCC(Cc1c(I)cc(I)c(N)c1I)C(=O)O (centres undefined) | inactive | 33.3 µM (active) | inactive | inactive | inactive | inactive |  | inactive | inactive | inactive | inactive | inactive |  | inactive | inactive | inactive | inactive |
| CC1(C)O[C@@H]2C[C@H]3[C@@H]4C[C@H](F)C5=CC(=O)C=C[C@]5(C)[C@@]4(F)[C@@H](O)C[C@]3(C)[C@]2(C(=O)CO)O1 | inactive | inactive | inactive |  | inactive | inactive |  | inactive | inactive | inactive | inactive | inactive | inactive |  | inactive | inactive | inactive |
| O=C1OC2(c3ccccc31)c1cc(I)c(O)c(I)c1Oc1c2cc(I)c(O)c1I |  | inactive | 13.3 µM (active) [middle of 4 runs] | inactive | inactive | inactive |  | inactive | inactive | inactive | 19.7 µM (active) [middle of 4 runs] | 7.78 µM (active) [middle of 4 runs] |  |  |  |  | inactive |
| CCCOCCO | inactive | inactive | inactive | inactive | inactive |  | inactive | inactive | inactive | inactive | inactive | inactive | inactive |  | inactive | inactive |  |
| CC1(C)OC(=O)NC1=O | inactive | inactive | inactive | inactive | inactive |  |  | inactive | inactive |  |  | inactive | inactive |  | inactive | inactive | inactive |
| CC(=O)Nc1ccc2c(c1)Cc1cc(NC(C)=O)ccc1-2 |  | inactive | inactive | inactive | inactive | inactive | inactive | inactive | inactive | inactive | inactive | inactive | inactive |  | inactive | inactive | inactive |
| O=C(O)c1ccc(O)cc1 |  | inactive | inactive | inactive | inactive | inactive | inactive | inactive | inactive | inactive | inactive | inactive |  |  | inactive | inactive |  |
| COc1cc([C@H]2Oc3cc([C@H]4Oc5cc(O)cc(O)c5C(=O)[C@@H]4O)ccc3O[C@@H]2CO)ccc1O | inactive | inactive | inactive | inactive |  | inactive |  | inactive |  | inactive | inactive | inactive | inactive |  |  |  | inactive |
